Screening results from PubChem BioAssay.
A selection: hits, their analogues and other compounds. The true share with any hit is near 2.3%.
SENP8 block-1 – blocks the human protease SENP8; Q96LD8; purified SENP8, Z-RLRGG-aminoluciferin cleavage, luminescence; inhibition, % at 10 µM; actives 1.2% (n = 330,000); AID 2540; in the data active means inhibition above about 50%
SENP7 inh – inhibitors of human SENP7 protease; Q9BQF6; recombinant SENP7, Z-RLRGG-aminoluciferin luminescence, 40 min; inhibition, % at 5 µM; actives 1.5% (n = 330,000);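 active means inhibition above about 50% at the single test dose, limit read from the data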;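 further: plate controls were DMSO with enzyme for no effect and no enzyme buffer wells for full effect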
Target sequence (Q9BQF6 706-1050 limits assumed): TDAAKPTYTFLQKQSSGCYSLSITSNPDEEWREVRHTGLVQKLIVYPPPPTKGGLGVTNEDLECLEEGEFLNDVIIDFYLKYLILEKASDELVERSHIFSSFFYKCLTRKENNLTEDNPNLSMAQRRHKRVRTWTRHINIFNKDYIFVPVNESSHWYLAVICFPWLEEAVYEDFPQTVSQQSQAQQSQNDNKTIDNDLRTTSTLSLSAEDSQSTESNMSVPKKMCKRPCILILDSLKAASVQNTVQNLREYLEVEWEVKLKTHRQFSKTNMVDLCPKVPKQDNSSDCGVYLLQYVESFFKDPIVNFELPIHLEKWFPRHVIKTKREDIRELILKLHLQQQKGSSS
SENP8 block-2 – SENP8 (human) protease inhibition; recombinant SENP8, Nedd8 substrate fluorescence; inhibition, % at 20 µM; actives 0.64% (n = 360,000); AID 602440; in the data active means inhibition mostly above about 40%, no sharp cut-off; inactive means mostly below about 27%
SENP6 block – SENP6 protease inhibition; Recombinant SENP6 catalytic domain, aminoluciferin luminescence; AID 2599; inhibition, % at 10 µM; actives 1.8% (n = 330,000); Q9GZR1;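 active means inhibition above about 50% at the single tested dose, limit read from the data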;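 further: plate controls were DMSO wells with enzyme for no effect and DMSO wells lacking enzyme for full effect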
HSP90 refold inh – blocks HSP90-mediated luciferase refolding in reticulocyte lysate; Rabbit reticulocyte lysate, luciferase refolding luminescence, 3 h; inhibition, % at 5.6 µM; actives 0.91% (n = 290,000); AID 1789;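 active means inhibition above the screen-wide mean plus 3 SD, computed separately per campaign, cut at about 16% in these data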;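 further: 0% = DMSO wells and 100% = 60 µM geldanamycin wells; inhibitors lower the luminescence because luciferase stays unfolded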
LGR2 inh – inhibitors of bursicon-induced Drosophila LGR2 receptor cAMP signaling. HEK293 LGR2, CRE-luciferase, bursicon-stimulated, 4 h. actives 0.35% (n = 380,000). inhibition, % at 9.99 µM;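 active means drop in luminescence signal, shown as inhibition above about 50% in the replicate tests, limit read from the data, passing the limit was not always enough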;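 further: agonist challenge used bursicon conditioned medium at about half maximal strength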
SENP8 confirm – confirmation of human SENP8 protease inhibitors; shares compounds with SENP7 inh; Recombinant SENP8, Z-RLRGG-aminoluciferin luminescence, 60 min; inhibition, % at 12.5 µM; actives 40% (n = 6,200);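 active means mean inhibition across replicates above about 50%, limit read from the data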
SENP6 conf – human SENP6 inhibition, confirmed. actives 58% (n = 6,200). recombinant SENP6, Z-RLRGG-aminoluciferin luminescence. inhibition, % at 12.5 µM. shares compounds with SENP7 inh
SENP7 conf – human SENP7 inhibition, confirmed. shares compounds with SENP7 inh. recombinant SENP7, Z-RLRGG-aminoluciferin luminescence, 40 min. inhibition, % at 12.5 µM. actives 69% (n = 6,200). AID 488917
Casp3 SENP sel – selectivity test for SENP inhibitors: human caspase-3 inhibition. shares compounds with SENP7 inh. purified caspase-3, Z-DEVD-aminoluciferin luminescence, 60 min. inhibition, % at 12.5 µM. actives 60% (n = 6,200). AID 488918;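 active means mean inhibition above about 50%, limit read from the data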;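 further: plate controls were enzyme with DMSO for no effect and wells without caspase-3 for full effect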
SENP luc ctr – interferes with luciferase luminescence in SENP counter-screen; shares compounds with SENP7 inh; Pre-incubated SENP8/Z-RLRGG-aminoluciferin, luciferase luminescence interference; inhibition, % at 12.5 µM; actives 39% (n = 6,200);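 active means mean inhibition above about 50% when retested at one dose, limit read from the data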;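 further: plate controls were DMSO wells with completed reaction for no effect and substrate without enzyme for full effect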
* = called active by the depositor; i = inactive; x = no result shown.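 How the source made its calls, unless noted: active means mean inhibition above about 50% in the one-dose retest (limit read from the data); inactive means the rest.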

SMILES	SENP8 block-1	SENP7 inh	SENP8 block-2	SENP6 block	HSP90 refold inh	LGR2 inh	SENP8 confirm	SENP6 conf	SENP7 conf	Casp3 SENP sel	SENP luc ctr
O=c1cc(-c2ccccc2)oc2ccc(O)cc12	37	56*	-30	66*	-5	-49	54*	51*	82*	66*	71*
N#CCSc1ccc(-c2nc3ccccc3[nH]2)cn1	48	68*	-238	7	-1	-72	71*	68*	89*	82*	74*
Cc1cccc2cc(C(c3nnnn3CC3CCCO3)N3CCc4ccccc4C3)c(=O)[nH]c12 (stereo not drawn)	38	49	x	67*	-4	x	-1	27	6	9	3
O=[N+]([O-])c1cccc(-c2noc(-c3ccco3)n2)c1	45	54*	16	68*	2	x	9	8	29	25	9
C[C@H]1CN([C@@H](C)CO)C(=O)c2cccc(NS(=O)(=O)c3cn(C)cn3)c2O[C@@H]1CN(C)S(=O)(=O)c1cccs1	x	x	x	x	x	10	x	x	x	x	x
C[C@@H](NC(=O)C[C@H]1CC[C@@H](NC(=O)C2CCOCC2)[C@H](CO)O1)c1ccccc1	x	x	x	x	x	-5	x	x	x	x	x
CC(=O)Oc1ccc(/C=C2/Oc3ccccc3C2=O)cc1	83*	78*	-86	87*	4	-46	40	61*	44	71*	33
C[C@@H]1CN([C@@H](C)CO)C(=O)c2cc(NC(=O)NC3CCCCC3)ccc2O[C@@H]1CN(C)C	x	x	x	x	x	16	x	x	x	x	x
COc1cccc(NC(=O)c2ccccc2)c1	36	51*	13	47	x	-41	48	44	77*	73*	51*
COCn1c(-c2ccc(OC)c(OC)c2)nc2ccccc21	-3	14	-20	4	-4	x	x	x	x	x	x
CO/N=C/c1ccc(Sc2ccc(C)cc2)c([N+](=O)[O-])c1	-4	2	32	-6	2	12	x	x	x	x	x
C[C@@H]1CCCCO[C@@H](CN(C)S(=O)(=O)c2cn(C)cn2)[C@@H](C)CN([C@H](C)CO)C(=O)c2cc(NC(=O)Nc3ccc(F)cc3)ccc2O1	x	x	x	x	x	24	x	x	x	x	x
O=C(C[C@@H]1CC[C@H]2NC[C@H](O)COC[C@@H]2O1)NCCN1CCCC1	x	x	x	x	x	-6	x	x	x	x	x
C[C@@H]1CN([C@H](C)CO)C(=O)c2cc(NC(=O)Nc3ccccc3)ccc2O[C@@H](C)CCCCO[C@H]1CN(C)S(=O)(=O)c1ccc(Cl)cc1	x	x	x	x	x	9	x	x	x	x	x
COC(=O)C[C@@H]1C[C@@H]2c3cc(NC(=O)CN(C)C)ccc3O[C@@H]2[C@@H](CO)O1	x	x	x	x	x	-14	x	x	x	x	x
CCOc1ccc(N/C=C/C(=O)c2ccccc2)c([N+](=O)[O-])c1	97*	101*	34	98*	15	91*	94*	95*	80*	97*	13
NC(=O)c1c(NC(=O)c2ccccc2C(=O)O)sc2c1CCCC2	1	5	1	4	-2	4	x	x	x	x	x
COc1ccc(C=NNC(=S)NN=Cc2ccc(OC)c(OC)c2)cc1OC	x	x	-137	x	x	-66	x	x	x	x	x
CCc1ccc(NC2=CC(=O)C(=O)c3ccccc32)cc1	70*	55*	i	26	x	-66	9	23	12	4	5
O=C(N/N=C/c1c[nH]c2ccccc12)c1ccc2c(c1)OCCO2	31	48	-116	54*	-2	-14	45	43	77*	55*	60*
Nc1nc(-c2ccccc2)c(N=Nc2cccc3ccccc23)s1	2	3	31	15	2	-12	x	x	x	x	x
